According to PubChem BioAssay:
Values without a mark were called inactive. The rule behind the calls is not given here.

Biological target: Pantothenate synthetase (Mycobacterium tuberculosis (strain ATCC 25618 / H37Rv)) (UniProt P9WIL5)
Assay: Coupled enzyme confirmation of inhibitors against recombinant Mtb PanC (AID 375);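 note: 0% = full reaction with vehicle and 100% = no enzyme background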
Settings: coupled enzyme assay; at 10 µM, stronger effect = higher value

Sequence of Pantothenate synthetase (Mycobacterium tuberculosis (strain ATCC 25618 / H37Rv)) (P9WIL5 whole entry, looked up): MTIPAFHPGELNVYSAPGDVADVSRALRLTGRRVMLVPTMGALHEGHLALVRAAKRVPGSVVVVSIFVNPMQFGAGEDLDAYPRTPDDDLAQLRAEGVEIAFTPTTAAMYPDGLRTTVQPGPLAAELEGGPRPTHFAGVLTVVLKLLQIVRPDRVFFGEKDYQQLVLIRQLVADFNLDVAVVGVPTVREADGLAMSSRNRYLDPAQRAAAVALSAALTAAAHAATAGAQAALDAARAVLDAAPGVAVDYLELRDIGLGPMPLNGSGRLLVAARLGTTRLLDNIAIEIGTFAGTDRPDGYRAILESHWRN

`COc1ccc(CCN2C(=O)CC(N3CCN(S(=O)(=O)c4ccccc4)CC3)C2=O)cc1` (stereo unspecified) and `O=C(CS(=O)(=O)c1cn(Cc2ccc(F)cc2)c2ccccc12)N1CCCCC1` are the same in inhibition: 0% for the first, 0% for the second.

First: O=c1c(O)c(-c2ccc(O)cc2O)oc2cc(O)cc(O)c12
Second: Cc1cc(=O)oc2ccc(OCC(=O)N(Cc3ccc(F)cc3)Cc3ccco3)cc12
The inhibition of the first is higher: 9% for the first, 0% for the second.

Compared with `O=C(O)c1[nH]nc2c1COc1ccccc1-2`, `O=S1(=O)N=C(Nc2nc3c(s2)CCCC3)c2ccccc21` is lower in inhibition: 6% for the first, 4% for the second.

Compared with `CCOC(=O)c1ccccc1NC(=O)c1cccnc1`, `CC(C)NC(=O)c1ccccc1NC(=O)c1ccccc1N(C)S(C)(=O)=O` is higher in inhibition: 0% for the first, 4% for the second.

`O=C(NCc1cccnc1)c1cn(CCc2ccccc2)nn1` and `CCN1C(=O)c2ccccc2S(=O)(=O)c2ccc(C(=O)NCc3cccnc3)cc21` are the same in inhibition: 0% for the first, 0% for the second.

Going from `COC(=O)CC1C(=O)NCCN1C(=O)NC1CCCCC1` (stereo unspecified) to `Cc1ccc(CNC(=O)C2CC(=O)OC23CCCC3)c(C)c1` (stereo unspecified), the inhibition falls from 1% to 0%.

Going from `CN(c1ccccc1)S(=O)(=O)c1ccc(C(=O)OCC(=O)NCc2ccco2)cc1` to `COC(=O)c1[nH]c2ccccc2c1NS(=O)(=O)c1ccc(OC)cc1OC`, the inhibition falls from 5% to 3%.

Compared with `CC12CCC(C(=O)N3CCN(C(=O)C45CCC(C)(C(=O)O4)C5(C)C)CC3)(OC1=O)C2(C)C`, `CC1CCN(C(=O)CSc2nnc(-c3ccc(S(=O)(=O)N4CCOCC4)cc3)n2C)CC1` is higher in inhibition: 0% for the first, 4% for the second.
